S16 viability – S16 Schwann cell cytotoxicity; hit rate 0.48% among 43,000; S16 Pmp22-F2sN Schwann cells viability, CellTiter-Glo, 24 h; AID 1508642; Potency, µM (top dose mostly 57.5 µM), most hits filed as cytotoxic; also: nearly all actives have a fitted effect of over 65% in size
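Viability was measured by CellTiter-Glo luminescence (15 min, room temperature). This followed 24 h at 37 °C of compound exposure (23 nL pin transfer) in S16 Pmp22-F2sN Schwann cells, 500-1,000 per well.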
p53null 32C tox – kills p53 null cells at the permissive temperature; H1299-neo p53 null cells, ATP luminescence, 24 h, 32C; Potency, µM (highest dose often 46.1 µM), most hits filed as cytotoxic; hit rate 0.62% among 55,000; AID 903; also: nearly all actives have a fitted effect of over 55% in size
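H1299-neo (p53-null) cells, 600/well, were pre-incubated overnight at 37C, then exposed to compounds at up to 46 uM for 24 hr at 32C. Viability was measured as ATP content by luminescence, and AC50 values came from Hill fits.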
PMP22 txn – PMP22 gene transcription modulation; hit rate 2% among 43,000; S16 Pmp22-F2sN Schwann cells (luciferase reporters placed in the Pmp22 gene), FLuc/NLuc coincidence luminescence, 24 h; Potency, µM (titrated, usually from 57.5 µM), usual class: inhibitors; active = clear falling dose curves in both reporters; inconclusive = both reporters move, but less clearly or upward; inactive = either reporter flat; the % is the NLuc reporter signal
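S16 Schwann cells carrying FLuc/NLuc coincidence reporter in the Pmp22 3' UTR treated with compound 24 h at 37C; FLuc then NLuc luminescence read sequentially by dual-luciferase reagents.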
p53null 39C tox – selectivity test: cytotoxicity in p53 null cells, nonpermissive temperature. Potency, µM (series often up to 46.1 µM), usual class: cytotoxic. hit rate 0.97% among 55,000. H1299 p53-null (neo) cells, 39C, ATPlite viability, 24 h; also: nearly all actives have a fitted effect of over 50% in size
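Following overnight plating at 37C (600 cells/well), H1299-neo or H1299-p53A138V cells are dosed up to 46 uM. Incubation lasts 24 hr at 39C before ATP detection.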
OvCa metastasis – blocks SKOV3ip1 adhesion and invasion in omental model | hit rate 0.1% among 46,000 | AID 1963576 | SKOV3ip1-GFP adhesion/invasion on 3D omental model, fluorescence | Potency, µM (titrated, usually from 45.8 µM), actives largely listed as inhibitors; also: nearly all actives have a fitted effect of over 65% in size
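Primary human omental fibroblast/mesothelial 3D culture pre-formed 48 h. SKOV3ip1-GFP cells added with compounds (0.36-46 umol/L), incubated 2 h RT/16 h 37 C, fixed; GFP cells quantified at 488/509 nm.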
pS6 MEF inh – mTORC1 pathway inhibition measured by phospho-rpS6 | Tsc2-/- p53-/- MEF, phospho-rpS6 immunofluorescence/PI, 24 h | Potency, µM (series often up to 38.3 µM), hits mostly inhibitors | hit rate 0.78% among 44,000; also: nearly all actives have a fitted effect of over 50% in size
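Tsc2-/-, p53-/- MEFs (empty-vector stable line) in DMEM + 10% FBS were treated with compounds 24 h at 37 degree Celsius, fixed, and immunostained for phospho-rpS6 (Alexa-488) with propidium iodide counterstain. Laser-scanning cytometry gave % positive cells, normalized against 7.5 nM rapamycin and DMSO.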
NLuc sat counter – inhibits NanoLuc at saturating substrate, PMP22 counter-screen | hit rate 4% among 690 | Secreted NLuc enzyme (filtered S16 cell medium), Nano-Glo luminescence | Potency, µM (highest dose often 57.5 µM), hits mostly inhibitors | shares compounds with PMP22 txn
NLuc Km ctr – counter-screen for PMP22 expression modulators: NanoLuc inhibition at Km. shares compounds with PMP22 txn. AID 1508639. secreted NLuc enzyme, coelenterazine luminescence, Km conditions. Potency, µM (highest dose often 57.5 µM), most hits filed as inhibitors. hit rate 5% among 690
FLuc ctr PMP22 – inhibits firefly luciferase, PMP22 counter-screen; shares compounds with PMP22 txn; 690 tested, under 10 active; purified P. pyralis FLuc, luminescence, 10 min; Potency, µM (series often up to 57.5 µM), hits mostly inhibitors
Target sequence (P08659 whole entry, looked up): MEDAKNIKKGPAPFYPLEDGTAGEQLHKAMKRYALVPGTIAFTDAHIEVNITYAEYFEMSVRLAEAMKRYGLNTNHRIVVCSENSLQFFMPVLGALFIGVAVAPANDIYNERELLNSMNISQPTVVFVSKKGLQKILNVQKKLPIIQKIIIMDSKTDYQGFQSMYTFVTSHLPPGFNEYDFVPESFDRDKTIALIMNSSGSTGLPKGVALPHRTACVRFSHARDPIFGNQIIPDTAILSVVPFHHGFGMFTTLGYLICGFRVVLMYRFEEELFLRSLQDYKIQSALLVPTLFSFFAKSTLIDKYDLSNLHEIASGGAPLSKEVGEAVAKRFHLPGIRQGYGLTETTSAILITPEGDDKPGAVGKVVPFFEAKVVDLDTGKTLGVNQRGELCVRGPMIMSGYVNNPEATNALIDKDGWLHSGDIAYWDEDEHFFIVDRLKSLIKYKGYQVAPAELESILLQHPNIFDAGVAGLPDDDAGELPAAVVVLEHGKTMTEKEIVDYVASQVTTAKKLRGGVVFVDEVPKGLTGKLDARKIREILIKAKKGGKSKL
S16 viab conf – S16 Schwann cell cytotoxicity, confirmatory; shares compounds with PMP22 txn; S16 Schwann cells viability, CellTiter-Glo ATP luminescence, 24 h; Potency, µM (series often up to 57.5 µM), hits mostly cytotoxic; hit rate 7% among 690; AID 1508641
PMP22 txn cnf – PMP22 transcription modulation, confirmatory; shares compounds with PMP22 txn; S16 Schwann cells Pmp22-F2sN, dual luciferase, 24 h; Potency, µM (series often up to 57.5 µM), hits mostly inhibitors; hit rate 22% among 690; AID 1508646; active = clear falling dose curves in both reporters; inconclusive = both reporters move, but less clearly or upward; inactive = either reporter flat; the % is the FLuc reporter signal
PMP22 HiBiT cnf – confirmation of modulators of rat PMP22 protein expression; AID 1508647; shares compounds with PMP22 txn; 95 tested, under 10 active; Potency, µM (titrated, usually from 27.9 µM), hits mostly inhibitors; S16 Schwann cells Pmp22-HiBiT, luminescence, 48 h
Target sequence (P25094 whole entry, looked up): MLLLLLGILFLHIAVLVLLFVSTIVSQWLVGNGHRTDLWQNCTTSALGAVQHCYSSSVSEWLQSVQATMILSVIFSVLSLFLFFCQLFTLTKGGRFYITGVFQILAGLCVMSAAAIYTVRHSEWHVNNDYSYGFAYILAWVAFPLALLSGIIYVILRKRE
Each line names hits and unclear results; the compound was inactive in the other large screens (follow-up assays come after a bar, where shown). A selection: hits, their analogues and other compounds. The true share with any hit is near 3.1%. Unless noted, calls follow the shape of the dose curve; as a rule, active = well fitted curve in the direction sought with a large enough effect; inconclusive = small, poorly fitted or top-dose-only effect, or another doubt; inactive = no such curve, though single readings can be large; an effect the other way counts as inactive or inconclusive.

CCC(=C(c1ccc(O)cc1)c1ccc(OCCNC)cc1)c1ccccc1	none (no result: S16 viability, p53null 32C tox, PMP22 txn, p53null 39C tox, pS6 MEF inh)
O=C(COc1ccccc1)Nc1ccc2nc(SCC(=O)N3CCc4ccccc43)sc2c1	PMP22 txn inconclusive
COc1ccc(Cl)cc1NC(=O)Cn1c(=O)n(-c2ccc(C)cc2)c(=O)c2ccc(C(=O)NCc3ccccc3Cl)cc21	PMP22 txn 10µM, p53null 39C tox inconclusive | NLuc sat counter inactive | NLuc Km ctr inactive | FLuc ctr PMP22 inactive | S16 viab conf 31µM | PMP22 txn cnf 11µM
CCNC(=O)CCCC=CC[C@@H]1[C@H](C=CC(O)CCc2ccccc2)[C@@H](O)C[C@@H]1O (some centres not stated)	none (no result: S16 viability, p53null 32C tox, PMP22 txn, p53null 39C tox, pS6 MEF inh)
Cc1c(O)cccc1C(=O)N[C@@H](CSc1ccccc1)[C@H](O)CN1C[C@H]2CCCC[C@@H]2C[C@@H]1C(=O)NC(C)(C)C	none (no result: S16 viability, p53null 32C tox, PMP22 txn, p53null 39C tox, pS6 MEF inh)
CCOC(=O)c1c(-c2ccccc2)oc2ccc(NS(=O)(=O)c3ccc(OC)cc3)cc12	S16 viability inconclusive, OvCa metastasis inconclusive, pS6 MEF inh inconclusive
CCOC(=O)c1c(C)c(-c2ccccc2)n(CC(=O)Nc2cccc(C)c2C)c1C	PMP22 txn inconclusive
Cc1ccc(CNC(=O)c2ccc(Cn3c(=O)c4ccccc4n(CC(=O)Nc4c(C)cc(C)cc4C)c3=O)cc2)cc1	S16 viability inconclusive, p53null 32C tox inconclusive, PMP22 txn 16µM, p53null 39C tox inconclusive | NLuc sat counter inactive | NLuc Km ctr inactive | FLuc ctr PMP22 inactive | S16 viab conf inconclusive | PMP22 txn cnf 7.9µM | PMP22 HiBiT cnf inconclusive
Cc1ccc(CNC(=O)c2ccc(Cn3c(=O)c4ccccc4n(CC(=O)Nc4ccc(C)cc4C)c3=O)cc2)cc1	PMP22 txn 14µM, p53null 39C tox inconclusive | NLuc sat counter inactive | NLuc Km ctr inactive | FLuc ctr PMP22 inactive | S16 viab conf inconclusive | PMP22 txn cnf inconclusive
CCCc1oc2ccc(NS(=O)(=O)c3ccc(OC)cc3)cc2c1C(=O)OCC	PMP22 txn 13µM, p53null 39C tox inconclusive, pS6 MEF inh 4.1µM | NLuc sat counter inactive | NLuc Km ctr inconclusive | FLuc ctr PMP22 inactive | S16 viab conf inactive | PMP22 txn cnf inactive
CON(C)C(=O)N1N=C(c2cc(F)ccc2F)S[C@]1(CCCN)c1ccccc1	none (no result: S16 viability, p53null 32C tox, PMP22 txn, p53null 39C tox, pS6 MEF inh)
CC(C)C[C@@H](C=O)NC(=O)[C@H](CC(C)C)NC(=O)[C@H](CC(C)C)NC(=O)OCc1ccccc1	none (no result: S16 viability, p53null 32C tox, PMP22 txn, p53null 39C tox, pS6 MEF inh)
CCOc1cc(C(Nc2cc(C)ccn2)c2ccc3cccnc3c2O)ccc1OC (configuration not stated)	S16 viability inconclusive, p53null 32C tox inconclusive, PMP22 txn 10µM, p53null 39C tox inconclusive, pS6 MEF inh inconclusive | NLuc sat counter inconclusive | NLuc Km ctr 17µM | FLuc ctr PMP22 inactive | S16 viab conf inconclusive | PMP22 txn cnf inconclusive
O=C(Nc1ccccc1C(F)(F)F)N1CCN(c2ccc3nnc(-c4ccc(F)cc4)n3n2)CC1	PMP22 txn 16µM | NLuc sat counter inactive | NLuc Km ctr inactive | FLuc ctr PMP22 inactive | S16 viab conf inactive | PMP22 txn cnf inconclusive
C[C@H]1O[C@H](O[C@H]2[C@H](O)[C@@H](O)[C@@H](O[C@H]3[C@H](O)[C@@H](O)C(O)O[C@H]3CO)O[C@H]2CO)[C@H](O)[C@@H](O)[C@H]1N[C@H]1C=C(CO)[C@@H](O)[C@H](O)[C@@H]1O (some centres not stated)	none (no result: S16 viability, p53null 32C tox, PMP22 txn, p53null 39C tox, pS6 MEF inh)
COC(=O)c1c(C)oc2ccc(N(C(=O)c3ccncc3)S(=O)(=O)c3c(C)cc(C)cc3C)cc12	PMP22 txn 3.8µM | NLuc sat counter inactive | NLuc Km ctr inactive | FLuc ctr PMP22 inactive | S16 viab conf inactive | PMP22 txn cnf inconclusive
COc1ccc(Cn2c(SCC(N)=O)nc3c(sc4ccccc43)c2=O)cc1	S16 viability inconclusive, PMP22 txn 12µM | NLuc sat counter inactive | NLuc Km ctr inactive | FLuc ctr PMP22 inactive | S16 viab conf 27µM | PMP22 txn cnf inconclusive
Cc1ccc(N(CC(C)C)S(=O)(=O)c2nnc(NC(=O)c3ccco3)s2)cc1	none
C[C@@H]1CN(CC(=O)Nc2ccc3c(c2)Cc2cccc(-c4cc(=O)cc(N5CCOCC5)o4)c2S3)C[C@H](C)O1	none (no result: S16 viability, p53null 32C tox, PMP22 txn, p53null 39C tox, pS6 MEF inh)
C[C@]12C=CC(=O)N[C@@H]1CC[C@H]1[C@H]3CC[C@@H](C(=O)Nc4cc(C(F)(F)F)ccc4C(F)(F)F)[C@@]3(C)CC[C@@H]12	none (no result: S16 viability, p53null 32C tox, PMP22 txn, p53null 39C tox, pS6 MEF inh)
O=C(O)Cn1nnc(-c2cc(N3CCC(Oc4cc(F)ccc4Br)CC3)no2)n1	none (no result: S16 viability, p53null 32C tox, PMP22 txn, p53null 39C tox, pS6 MEF inh)
Cc1ccc(S(=O)(=O)Nc2nc3ccccc3nc2Nc2ccc3nsnc3c2)cc1	none (no result: S16 viability, p53null 32C tox, PMP22 txn, p53null 39C tox, pS6 MEF inh)
Cc1ccc(CSc2nc3ccc(NC(=O)COc4ccccc4)cc3s2)cc1	PMP22 txn 15µM | NLuc sat counter inactive | NLuc Km ctr inactive | FLuc ctr PMP22 inactive | S16 viab conf inactive | PMP22 txn cnf inactive
CC(=O)N[C@@H]1[C@H](O[C@@H]2c3ccc(c(Cl)c3)Oc3cc4cc(c3O[C@H]3O[C@H](CO)[C@@H](O)[C@H](O)[C@H]3NC(=O)CCCCCCCC(C)C)Oc3ccc(cc3Cl)C[C@H]3NC(=O)[C@H](N)c5ccc(O)c(c5)Oc5cc(O)cc(c5)[C@H](NC3=O)C(=O)N[C@H]4C(=O)N[C@H]3C(=O)N[C@@H]2C(=O)N[C@@H](C(=O)O)c2cc(O)cc(O[C@H]4O[C@H](CO)[C@@H](O)[C@H](O)[C@H]4O)c2-c2cc3ccc2O)O[C@H](CO)[C@@H](O)[C@@H]1O	none (no result: S16 viability, p53null 32C tox, PMP22 txn, p53null 39C tox, pS6 MEF inh)
